Measurements taken from PubChem BioAssay AID1159606 (Sanford-Burnham Center for Chemical Genomics, 2016).
Among all 360,000 compounds or so, about 7,300 (2%) were called active. This is one part of a sample in which actives are shown more often than they occur. Rule as the data show it: active = inhibition above about 50%; inactive = the rest.

experiment: blockers of TWEAK-induced Fn14 reporter activity – luciferase reporter cells, uHTS, primary screen (AID 1159606); details: TWEAK-stimulated Fn14 reporter cells, luciferase luminescence, 8 h; at 10 µM; stronger effect = higher value

inhibition, inactive:
CC(C)(C)NC(=O)CN(C(=O)c1csnn1)c1ccccc1-c1ccccc1 -13.7%, CC(C)CNC(=O)C1(C)CCCN1C(=O)CSc1ccccc1 (configuration not stated) 24.6%, CCOc1ccc(NS(=O)(=O)c2ccc(C(=O)NC3CCN(Cc4ccccc4)CC3)cc2)cc1 10.7%, Cc1ccc(OCC(=O)N2CCN(S(=O)(=O)c3ccc(Cl)s3)CC2)cc1C 10.7%, CN1OC[C@@H]2CN(S(=O)(=O)c3cccc4ccccc34)[C@H](c3ccc(N4CCCCC4)cc3)C[C@@H]21 -7.73%, CCC(=O)N(Cc1cc2ccccc2[nH]c1=O)c1ccc(OC)cc1 -8.72%, O=C1/C(=C\c2ccccc2Cl)SC(=S)N1CCC(=O)N1CCCc2ccccc21 3.74%, CC1CCN(C(=O)c2cccc(S(=O)(=O)N3CCCc4ccccc43)c2)CC1 -0.65%, CCN(CC)S(=O)(=O)c1cccc(C(=O)NCC(=O)OCC(=O)NCc2ccccc2)c1 0.62%, CC(C)(C)c1ccc(Cn2nnc3c(=O)[nH]c(C4CCCN(C(=O)c5ccco5)C4)nc32)cc1 (configuration not stated) 25.6%, O=S1(=O)CC(N2CCN(CCO)CC2)CN1C1CCCC1 (configuration not stated) 11.3%, Cc1ccnc(SCCn2c(N(C)Cc3ccccc3)nc3c2c(=O)n(C)c(=O)n3C)n1 -11.8%, O=C(C1CCN(S(=O)(=O)c2ccc(Br)s2)CC1)N1CCN(c2ccccc2)CC1 35.1%, COCCNc1nc2nonc2nc1N1CCCC1c1nccs1 (configuration not stated) -4.57%, CC(C)=CCN1CCN(Cc2ccc(Oc3ncccn3)cc2)CC1CCO (configuration not stated) 14.3%, CC(C)(C)c1ccc(C(=O)NCC(=O)OCN2C(=O)c3ccccc3C2=O)cc1 -8.88%, NS(=O)(=O)c1cc(C(=O)NCCOc2ccccc2)c(Cl)cc1Cl 3.06%, COc1ccc(/C=N/NC(=O)C(C)N(c2ccc(OC)cc2)S(C)(=O)=O)cc1 (configuration not stated) 6.28%, O=c1c2sccc2nc(SCc2cc(=O)n3ccccc3n2)n1-c1ccc(Br)cc1 -8.13%, Cc1ccc(N2CCN(c3ccc(C)cc3)C2c2ccccn2)cc1 -16.7%, COc1ccc(C(C)NC(=S)NC2CCCCC2)cc1OC (configuration not stated) 10.8%, COc1ccc(C(=O)NC(C)c2nccs2)cc1OC1CCN(C(C)C)CC1 (configuration not stated) -14.2%, Nc1nc2c(Br)ccc(Br)c2cc1C(=O)NCCc1ccccc1 14.3%, N#Cc1ccc(-c2nc3c(Cl)cc(C(F)(F)F)cn3c2Cc2ccccc2C(F)(F)F)cc1 -2.71%, O=C1NNC(c2ccccc2)=N/C1=C\c1ccc(Cl)cc1 16.8%, O=C(CC[C@H]1O[C@@H](n2ccc(=O)[nH]c2=O)[C@H](O)[C@@H]1O)N[C@H](Cc1ccccc1)C(=O)NCc1ccco1 10.1%, CC(=O)N1Cc2cc(C(=O)NCc3cccc(F)c3)nc(-c3cccc(C4=CCCCC4)c3)c2[C@H]1CCO 24.6%, Cc1ccc(NC(=O)CSCC(=O)N2CCOCC2)cc1 -11.3%, O=C(Nc1ccccc1C(=O)N1CCOCC1)c1ccc(CSc2ccccc2)cc1 -16.9%, O=C(Cc1ccccc1)NNC1CC(=O)N(c2ccc(Br)cc2)C1=O (configuration not stated) 12.9%, CCS(=O)(=O)c1ccc2c(c1)N(S(=O)(=O)c1ccccc1)CC(C(=O)O)O2 (configuration not stated) -19.1%, CCc1ccc(NC(=O)Nc2ccncc2)cc1 -5.44%, CC1(C)CC(=O)c2cnc3nc4ccccc4n3c2C1 6.24%, CC(=O)C1=C(C)NC2=C(C(=O)CC(C)(C)C2)C1C (configuration not stated) 16%, COc1ccc(Cl)cc1C=CC=NNC(=O)c1ccncc1 -16.2%, Nc1[nH]c(C(=O)c2ccccc2)c(-c2ccc(Br)cc2)c1C(=O)NC1CC1 -5.57%, Cc1ccc(-c2cnc(C(O)c3cc(Cl)cc(Cl)c3)[nH]2)cc1 (configuration not stated) -5.74%, O=C(NCCc1ccccc1)c1cccc(NC(=O)c2ccccc2)c1 -19.1%, COC(=O)c1cc(NC2c3ccccc3C(=O)N2c2ccc(Cl)cn2)cc(C(=O)OC)c1 (configuration not stated) -15.2%, COc1cccc(NC(=O)Cn2c3ccc(F)cc3c3nc4n(c(=O)c32)CCS4)c1 7%, CCCCCn1nnnc1-c1nc2cc3ccccc3cc2[nH]c1=O -12.3%, CSCCC(NC(=O)C1CCC(C)CC1)C(=O)NCc1ccco1 (configuration not stated) -2.99%, CC1Sc2ccc(S(=O)(=O)CCC(=O)NCc3ccccc3Cl)cc2NC1=O (configuration not stated) 0.42%, CCN1C(=O)/C(=C2\SC(N3CCCCC3)=NC2=O)c2ccccc21 -25.1%, Cc1cccc(C)c1-n1nnnc1C1(C)CCC(=O)N1CCOc1ccccc1 (configuration not stated) -0.09%

inhibition, active:
CN(C)S(=O)(=O)N1CCC(Oc2cccc(C(=O)NCCCC3CCCC3)c2)CC1 57.2%, CCCCCCCCCCOC(=O)Cn1c(COc2ccc(C)cc2)[n+](C)c2ccccc21 76.3%, Cc1ccc2nc(-c3ccc(Br)cc3)cn2c1 98.8%, O=C(Nc1ccccc1Cl)O/N=C(/c1ccccc1)c1ccccn1 60.2%, O=C(Nc1nc2ccc([N+](=O)[O-])cc2s1)c1ccc(S(=O)(=O)N2CCCc3ccccc32)cc1 64.6%, Cc1ccc2nc(NC(=O)C3CCN(S(=O)(=O)c4ccc5c(c4)oc(=O)n5C)CC3)sc2c1 61.3%, C=CCSc1nsc(NC(=O)Nc2cccc(C(C)=O)c2)n1 91%, Cc1ccc2occ(/C=N/NC(=O)c3ccccc3C)c(=O)c2c1 70.5%, CC(C)C[C@@H](N)c1nnc(SCC(=O)c2ccc(Cl)cc2)o1 58.5%, CN(C)S(=O)(=O)c1ccc(N2CCCC2)c(C(=O)NCc2ccccc2)c1 63.4%, CC[C@H]1CN2CCc3cc(OC)c(OC)cc3[C@@H]2C[C@@H]1C[C@H]1NCCc2cc(OC)c(OC)cc21 98%, COc1ccc(-c2cc(C(F)(F)F)nc(S(C)(=O)=O)n2)cc1OC 76.2%
